Data as given in PubChem BioAssay (NCI).
Several values for one entry are separate records, joined by “and”; a condition that tells them apart may be missing. Identical values can stand only once. Compounds without any hit were thinned out: in the full panel of roughly 79,000, 15% have a hit. A number with no mark means an inactive call. Activity calls are given as the source filed them. Cut-off read from the data, not from the text of the source: active = growth inhibition above about 70%; inactive = the rest.

Key:
[1] = NCI Yeast Anticancer Drug Screen. Data for the rad50 strain (AID 155);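 note: 0% = growth of vehicle-only cultures of the same strain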; details: S. cerevisiae rad50 strain growth inhibition; at 50.0 µM; active compounds read high
How it was run: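 Compounds were tested on a yeast strain with an engineered DNA damage repair alteration; the reported value is growth inhibition normalised to vehicle treatment.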

[2] = NCI Yeast Anticancer Drug Screen. Data for the mec2-1 strain (AID 157); details: S. cerevisiae mec2-1 strain, at 50.0 µM, active compounds read high
How it was run: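 Yeast mec2-1 mutant treated with compound. Readout: growth inhibition vs vehicle controls.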

[3] = NCI Yeast Anticancer Drug Screen. Data for the sgs1 mgt1 strain (AID 161);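 note: 0% = growth of cultures given vehicle only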; details: S. cerevisiae sgs1 mgt1 strain, at 50.0 µM, active compounds read high
How it was run: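 Read-out: growth inhibition vs vehicle controls. Cells: mutant yeast strain deficient in DNA damage repair.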

[4] = NCI Yeast Anticancer Drug Screen. Data for the cln2 rad14 strain (AID 165);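 note: 0% = growth equal to vehicle treated cultures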; details: S. cerevisiae cln2 rad14 strain, at 50.0 µM, active compounds read high
How it was run: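 cln2 rad14 yeast strain; compound exposure; growth inhibition read vs vehicle controls.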

[5] = NCI Yeast Anticancer Drug Screen. Data for the bub3 strain (AID 167); details: S. cerevisiae bub3 mutant strain, at 50.0 µM, active compounds read high
How it was run: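 Growth of a checkpoint-deficient yeast mutant is measured after compound exposure. Values represent inhibition relative to vehicle.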

[6] = NCI Yeast Anticancer Drug Screen. Data for the mlh1 rad18 strain (AID 175); details: S. cerevisiae mlh1 rad18 strain growth inhibition; at 50.0 µM; active compounds read high
How it was run: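 Yeast w/ defined DNA-repair lesions; compound exposure; growth vs vehicle controls → % inhibition.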

SMILES | growth inhibition [1] | growth inhibition [2] | growth inhibition [3] | growth inhibition [4] | growth inhibition [5] | growth inhibition [6]
CCOC(=O)/C(=C/c1ccc[nH]1)P(=O)(OCC)OCC | -28.6% | -26.1% | -31.8% | 5.65% | 6.6% | -42.1%
CC(N)C(=O)O (stereo unspecified) | 17.9% and -7.45% | -43.1% and -5.4% | 8.7% and -25.4% | 5.8% and 12.2% | 7.65% and -26.8% | 8.2% and -9.2%
COc1ccc([N+](=O)[O-])cc1N=Cc1ccc(N(CCCl)CCCl)cc1C | 43% | 13.3% | 52.2% | 18.6% | 3.5% | 17.1%
O=N[O-].O=N[O-].[Co].[NH2-].[NH2-].[NH2-].[NH2-] | 0.1% | -11.5% | -3.5% | -14.3% | 2.15% | 26.9%
[CH3][Sb]([CH3])([CH3])([O]C(=O)C(Cl)Cl)[O]C(=O)C(Cl)Cl | 10.1% | -7.15% | 15.3% | -22.6% | -1.7% | 2.9%
COC1CC(OC2OC(CO)C(O)C(O)C2O)/C(=C\C#N)C(O)C1OC (stereo unspecified) | 1.95% | -3.05% | 1.8% | 9.25% | 2.35% | -58.2%
O=C1NCCCCC1Cl (stereo unspecified) | -12.4% | -1.1% | -4% | -21% | 8.8% | 14.5%
NC(=O)/C=C/C(=O)O | 19% | 9.75% | 10.5% | -8.25% | 11% | 14%
CN1CCC2(CC1)c1ccccc1-c1ccccc12 | -7.7% | -20.6% | -2.6% | -25% | -12.7% | -38.7%
Cc1cc(Cl)ccc1[NH-].Cc1cc(Cl)ccc1[NH-].[Cl][Pt+2][Cl] | 35.3% | 12.6% | 30.8% | 2.05% | 18.3% | 30.2%
OCCCCO | -5.9% | -1.7% | -12% | -10.4% | -12.1% | 1.35%
CCN(CC)C(=O)CCN1CC1 | 10.4% | -0.65% | 12.3% | 19.5% | 5.1% | -1.25%
C[C@]12Cc3sc(N)nc3C[C@@H]1CC[C@@H]1[C@@H]2CC[C@@]2(C)[C@H]1CC[C@]2(C)O | -21.5% | -18.4% | 11% | -32% | 25.6% | -4.95%
CCOP(=S)(OCC)OCC1OC(OC)C2OC(C)(C)OC12 (stereo unspecified) | -26.2% | 1.9% | -2.45% | -35.4% | 11.8% | 4.4%
CCCN(CCC)C(=O)CCl | -4.55% | 5.2% | 5.85% | 3.3% | -4.55% | 9.4%
COP(=O)(NC(C)=O)OC | 11.6% | -14.7% | -4.5% | -45.8% | -10.5% | -1.55%
CCC(Cl)COP(=O)(OCC(Cl)CC)O/C(C)=C(\C)OP(=S)(OCC(Cl)CC)OCC(Cl)CC (stereo unspecified) | 86.5% (active) | 93.2% (active) | 93.8% (active) | 99.2% (active) | 98.8% (active) | 96.8% (active)
CC(C)N(N=O)C(C)C | 13.7% | -4.6% | 6.85% | 1.9% | 0.95% | 16.5%
OCC[N+]12CN3CN(CN(C3)C1)C2 | 21.9% | 6.3% | 20.1% | 16.9% | 4.55% | 15.7%
COc1cc2c(cc1O)C(=O)O[C@@H]1CC=C3CCN(C)[C@H]3[C@H]21 | 3.4% | 11.3% | -7.3% | 7.1% | -37.4% | 19.8%
COc1cccc(OC)c1CCN | -27.9% | -5.3% | -11.4% | -1.1% | -24.8% | -36%

SMILES | growth inhibition [1] | growth inhibition [2] | growth inhibition [3] | growth inhibition [4] | growth inhibition [5] | growth inhibition [6]
O=C(c1ccccc1)C1C(c2ccccc2)N1Cc1ccccc1 (stereo unspecified) | 0.35% | 12.2% | 10.2% | 6.15% | 9.65% | -2.9%
O=C1OP2(c3ccccc3)(OC(=O)c3ccccc32)c2ccccc21 | 18.6% | 16.2% | 20.4% | -20.3% | -18.5% | 14.3%
Cc1nc2ccccc2[se]1 | -33.4% | -32.5% | -3.5% | 3.5% | 35.7% | -18.1%
Cn1cccc1-c1cccnc1 | -23.8% and -4.7% | -34.6% and -4.95% | -4.8% and -7.45% | 10.7% and 0.7% | -19.3% and 0.05% | -12.7% and -9.15%
CCOP(=O)(OCC)Oc1cc(C)c(Cl)c(C)c1 | 10.2% | -16.7% | 4.15% | 18.4% | 16.9% | -8.35%
O=C(CC(=O)C(F)(F)F)c1cccs1.O=C(CC(=O)C(F)(F)F)c1cccs1.O=C(CC(=O)C(F)(F)F)c1cccs1.[Eu] | 27.7% | 37.6% | 39.5% | 9.4% | 39% | 23.1%
CCC[CH2][Sn]([I])([CH2]I)[CH2]CCC | 98.5% (active) | 99.1% (active) | 99% (active) | 98.6% (active) | 98.8% (active) | 98.5% (active)
O=C(COc1ccc(Cl)cc1C(=O)O)Nc1cccc(NC(=O)Nc2cccc(S(=O)(=O)F)c2)c1 | 2.3% | -13.3% | -12.9% | -17.9% | 1.95% | 11.6%
CO[C](=[W])c1ccccc1.[C-]#[O+].[C-]#[O+].[C-]#[O+].[C-]#[O+].[C-]#[O+] | 12.2% | -0.6% | -2.3% | 1.55% | 1.05% | -4.1%
CC(=O)Nc1ccc(C(=O)O)cc1 | 5.05% | -1% | 0.1% | 33% | 0.15% | 1.8%
CC1(C)[C@@H]2CC[C@]1(C)[C@H](OC(=O)C(Cl)(Cl)Cl)C2 | -16.6% | -5.35% | -9.65% | -19.3% | 26.8% | 9.75%
O=c1c(O)c(-c2ccccc2)oc2ccccc12.[Zn+2] | -6.95% | 7.25% | 20.2% | -41% | 24.9% | 27.6%
O=Cc1ccccc1O | 28.8% | -2.25% | 12.4% | -10.4% | -6.05% | 5.6%
NC(CNC(=O)CBr)C(=O)O (stereo unspecified) | 6.9% | 18.1% | -3.25% | 8.9% | -4.1% | -35.2%
N#C[S-].N#C[S-].[Au+3].[Au+3].[CH3-].[CH3-].[CH3-].[CH3-] | 51.4% | 11% | 61.5% | 33.4% | 12.5% | 53.5%
CC(C)c1cccc(OC(=O)N(C)C=O)c1 | -8.1% | 12.7% | -12.8% | -46.4% | -21.4% | -1.5%
CCCNP(=S)(NCCC)NCCC | 1% | -10.4% | 8.5% | -16.4% | 0% | 22%
C[n+]1c[se]cn1 | -2.9% | 9.25% | -8.2% | 1.2% | -14.1% | 0.55%
C/C(=N\N1CN(C(C)C(=O)O)P(N(CCO)CCO)N=C1N)c1cccs1 (stereo unspecified) | -5.45% | -11.2% | 5.85% | -18.6% | 7.95% | -8.4%
C=CCN(CC=C)C1CCOC(OC)C1O (stereo unspecified) | -19.4% | -20.5% | -9.35% | -5.05% | -12% | -14.2%
